# Assay results reported in PubChem BioAssay.
# Active and inactive are the calls of the source.
# What was measured:
# Albumin (Bos taurus) = Albumin (Bos taurus) (UniProt P02769); assay: bovine serum albumin binders on microarray, profiling panel, artefact control for SMM control protein annotation, biochemical, small-molecule microarray, Alexa647 label, 635/667 nm fluorescence (AID 1118); conditions: BSA-A647 binding, fluorescence 635 nm, higher = more signal;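 note: score merges 667 nm emission intensity and signal-to-noise per printed compound spot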
# [1] = small-molecule microarray binders of probe aXIP, primary screen, biochemical, NeuroSMM set, 635/667 nm fluorescence (AID 1119); conditions: higher = more signal, called active from +8 up or from −8 down;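 note: probe is the protein aXip251-270 applied at 1 µg/mL to compound-printed slides; binding of probe to printed compounds measured as 667 nm fluorescence plus signal to noise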
# [2] = small-molecule binders of probe aNOTCH3, primary screen, biochemical, small-molecule microarray, 635/667 nm fluorescence (AID 1120); conditions: higher = more signal;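 note: probe is a biotin-tagged antibody raised against NOTCH3 rather than NOTCH3 protein; score merges spot fluorescence near 667 nm with spot signal to noise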
# [3] = small-molecule binders of probe aNOTCH2, primary screen, biochemical, small-molecule microarray, 635/667 nm fluorescence (AID 1121); conditions: higher = more signal;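 note: score merges feature fluorescence read at 667 nm with its signal to noise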
# [4] = biological target: Carbonic anhydrase 2 (Homo sapiens) (UniProt P00918); assay: CAII small-molecule binders, profiling panel, biochemical, small-molecule microarray, Alexa647-labelled CAII (AID 1122); conditions: CAII-A647 binding fluorescence, higher = more signal
# [5] = COS7 lysate on small-molecule microarray, probe aHis, 635 nm (AID 1123); conditions: COS7 cell lysate, fluorescence, higher = more signal;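 note: z-score combines 667nm fluorescence intensity with signal-to-noise per printed compound spot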
# [6] = compound binding in COS7 lysate, probe aLAP1, primary screen, cell lysate, small-molecule microarray (AID 1124); conditions: probe aLAP1, fluorescence, higher = more signal;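 note: lysate comes from COS7 cells expressing LAP1 and is applied at 0.3 µg/mL; score merges spot fluorescence near 667 nm with signal-to-noise over triplicate slides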
# Sam68 (KHDRBS1) = assay: Sam68 small-molecule binders, primary screen, biochemical, small-molecule microarray, 635 nm fluorescence (AID 1125); conditions: small-molecule microarray binding, higher = more signal;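 note: score merges 667 nm channel intensity with signal to noise over triplicate slides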
# [7] = test system: Chordin-like protein 2 (CHRDL2); assay: CHRDL2 small-molecule binders, primary screen, biochemical, small-molecule microarray, 635 nm fluorescence (AID 1126); conditions: small-molecule microarray binding, fluorescence 635 nm; higher = more signal;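 note: printed compound slides probed with Chrdl2 protein at 4 µg/mL for 1 h at 4 C; score merges 667 nm emission intensity with signal to noise over three replicate slides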
# [8] = biological target: Concanavalin-A (Canavalia ensiformis) (UniProt P02866); assay: ConA small-molecule binders, primary screen, artefact control for SMM control protein annotation, biochemical, small-molecule microarray, Alexa647 label, 635 nm (AID 1127); conditions: ConA-A647 binding fluorescence, higher = more signal;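 note: z combines 667 nm emission intensity with signal-to-noise across three replicate slides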
# [9] = anti-His antibody binders, primary screen, artefact control for SMM control protein annotation, biochemical, small-molecule microarray, 635 nm fluorescence (AID 1128); conditions: anti-His Alexa647 antibody binding, higher = more signal;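 note: score merges feature fluorescence with signal-to-noise for each printed compound spot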
# [10] = test system: Human papillomavirus type 1a E7 protein (residues 1-88); assay: HPV1a E7 small-molecule binders, primary screen, biochemical, small-molecule microarray, residues 1-88, 635 nm (AID 1129); conditions: small-molecule microarray binding, fluorescence 635 nm; higher = more signal
# [11] = biological target: Focal adhesion kinase 1 (Homo sapiens) (UniProt Q05397); assay: small-molecule microarray binders of FAK, primary screen, biochemical, 635/667 nm fluorescence, BSA, DTT (AID 1130); conditions: PTK2 binding, 635 nm fluorescence, higher = more signal;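 note: composite of spot emission at 667 nm and signal to noise over triplicate slides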
# [12] = test system: Fibrinogen (Alexa647-labelled); assay: fibrinogen binders on compound microarrays, profiling panel, artefact control for SMM control-protein annotation, biochemical, small-molecule microarray, 635/667 nm fluorescence (AID 1131); conditions: fibrinogen-A647 binding fluorescence, higher = more signal;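 note: z-score merges 667 nm fluorescence with per-spot signal-to-noise over triplicate slides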
# [13] = biological target: Follistatin (Homo sapiens) (UniProt P19883); assay: follistatin binders on small-molecule microarrays, primary screen, biochemical, small-molecule microarray, 635/667 nm fluorescence (AID 1132); conditions: FST binding, 635 nm fluorescence, higher = more signal
# [14] = biological target: Fibroblast growth factor 2 (Homo sapiens) (UniProt P09038); assay: FGF2 binders on small-molecule microarrays, primary screen, biochemical, small-molecule microarray, 635/667 nm fluorescence (AID 1133); conditions: small-molecule microarray binding, FGF2, fluorescence 635/667; higher = more signal
# [15] = mitochondrial membrane potential change in A549 cells, profiling panel, cell-based, JC-1 fluorescence, basal, 24 h, 100 nL (AID 1138); conditions: higher = more signal;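 note: A549 lung adenocarcinoma cells under basal conditions with no added stimulus; test concentration not given here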
# Lefty1 = Lefty1 binders on small-molecule microarrays, primary screen, biochemical, small-molecule microarray, 635/667 nm fluorescence (AID 1139); conditions: small-molecule microarray binding, fluorescence 635/667; higher = more signal
# [16] = test system: wheat germ agglutinin (Triticum aestivum), Alexa647-labelled; assay: wheat germ agglutinin binders on compound microarrays, profiling panel, artefact control for SMM control-protein annotation, biochemical, small-molecule microarray, 635/667 nm fluorescence (AID 1140); conditions: WGA-A647 binding, 635 nm fluorescence, higher = more signal;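 note: score merges 667 nm feature emission with signal to noise over triplicate slides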
# [17] = biological target: Luciferin 4-monooxygenase (Photinus pyralis) (UniProt P08659); assay: firefly luciferase enzyme inhibitors, primary screen, biochemical, luminescence, purified enzyme, 2006 set (AID 1141); conditions: SteadyGlo luminescence, 30 min, higher = more signal, called active from +8 up or from −8 down;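 note: cell-free assay with purified firefly luciferase at 100 ng per well in PBS; test concentration not given here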
# Sequence of Luciferin 4-monooxygenase (Photinus pyralis) (P08659 whole entry, looked up): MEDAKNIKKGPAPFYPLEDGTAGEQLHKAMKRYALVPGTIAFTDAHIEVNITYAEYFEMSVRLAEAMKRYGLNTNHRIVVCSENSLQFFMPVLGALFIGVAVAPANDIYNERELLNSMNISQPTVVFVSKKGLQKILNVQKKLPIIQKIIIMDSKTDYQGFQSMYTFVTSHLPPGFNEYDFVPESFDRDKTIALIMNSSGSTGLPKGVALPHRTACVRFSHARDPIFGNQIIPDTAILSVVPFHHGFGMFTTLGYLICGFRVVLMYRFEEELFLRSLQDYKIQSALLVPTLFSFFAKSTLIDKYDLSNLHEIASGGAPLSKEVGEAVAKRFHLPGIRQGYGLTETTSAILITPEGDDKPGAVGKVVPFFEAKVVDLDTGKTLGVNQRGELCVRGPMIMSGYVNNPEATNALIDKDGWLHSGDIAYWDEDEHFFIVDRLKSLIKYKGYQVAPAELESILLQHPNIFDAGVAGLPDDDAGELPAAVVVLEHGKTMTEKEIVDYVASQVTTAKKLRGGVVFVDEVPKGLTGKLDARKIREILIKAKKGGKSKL
# Sequence of Fibroblast growth factor 2 (Homo sapiens) (P09038 whole entry, looked up): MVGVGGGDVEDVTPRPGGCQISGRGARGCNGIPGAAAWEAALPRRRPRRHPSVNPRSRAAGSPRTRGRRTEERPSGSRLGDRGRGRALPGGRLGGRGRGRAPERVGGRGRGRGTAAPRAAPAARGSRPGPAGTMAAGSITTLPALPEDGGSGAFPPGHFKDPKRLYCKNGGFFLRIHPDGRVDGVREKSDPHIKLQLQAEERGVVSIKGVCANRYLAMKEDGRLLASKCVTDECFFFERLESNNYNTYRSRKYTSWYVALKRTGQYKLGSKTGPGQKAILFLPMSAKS
# Sequence of Concanavalin-A (Canavalia ensiformis) (P02866 whole entry, looked up): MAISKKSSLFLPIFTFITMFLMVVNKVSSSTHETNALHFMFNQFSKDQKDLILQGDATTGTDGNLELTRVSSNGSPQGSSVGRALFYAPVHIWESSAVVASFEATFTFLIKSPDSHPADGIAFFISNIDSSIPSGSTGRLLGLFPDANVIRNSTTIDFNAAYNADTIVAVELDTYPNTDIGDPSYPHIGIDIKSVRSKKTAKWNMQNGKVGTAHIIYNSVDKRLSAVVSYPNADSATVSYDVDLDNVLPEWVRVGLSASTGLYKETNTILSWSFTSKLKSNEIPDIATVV
# Sequence of Follistatin (Homo sapiens) (P19883 whole entry, looked up): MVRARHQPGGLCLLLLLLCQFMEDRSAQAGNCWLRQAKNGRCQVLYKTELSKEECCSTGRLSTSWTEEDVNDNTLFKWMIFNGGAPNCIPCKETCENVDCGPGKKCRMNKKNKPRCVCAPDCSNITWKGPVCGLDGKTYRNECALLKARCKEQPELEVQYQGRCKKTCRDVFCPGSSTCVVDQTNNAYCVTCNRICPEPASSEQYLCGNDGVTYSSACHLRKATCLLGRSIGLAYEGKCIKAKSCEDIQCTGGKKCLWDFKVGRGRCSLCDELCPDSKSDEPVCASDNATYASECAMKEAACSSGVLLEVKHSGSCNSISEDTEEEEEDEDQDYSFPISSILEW
# Sequence of Focal adhesion kinase 1 (Homo sapiens) (Q05397 whole entry, looked up): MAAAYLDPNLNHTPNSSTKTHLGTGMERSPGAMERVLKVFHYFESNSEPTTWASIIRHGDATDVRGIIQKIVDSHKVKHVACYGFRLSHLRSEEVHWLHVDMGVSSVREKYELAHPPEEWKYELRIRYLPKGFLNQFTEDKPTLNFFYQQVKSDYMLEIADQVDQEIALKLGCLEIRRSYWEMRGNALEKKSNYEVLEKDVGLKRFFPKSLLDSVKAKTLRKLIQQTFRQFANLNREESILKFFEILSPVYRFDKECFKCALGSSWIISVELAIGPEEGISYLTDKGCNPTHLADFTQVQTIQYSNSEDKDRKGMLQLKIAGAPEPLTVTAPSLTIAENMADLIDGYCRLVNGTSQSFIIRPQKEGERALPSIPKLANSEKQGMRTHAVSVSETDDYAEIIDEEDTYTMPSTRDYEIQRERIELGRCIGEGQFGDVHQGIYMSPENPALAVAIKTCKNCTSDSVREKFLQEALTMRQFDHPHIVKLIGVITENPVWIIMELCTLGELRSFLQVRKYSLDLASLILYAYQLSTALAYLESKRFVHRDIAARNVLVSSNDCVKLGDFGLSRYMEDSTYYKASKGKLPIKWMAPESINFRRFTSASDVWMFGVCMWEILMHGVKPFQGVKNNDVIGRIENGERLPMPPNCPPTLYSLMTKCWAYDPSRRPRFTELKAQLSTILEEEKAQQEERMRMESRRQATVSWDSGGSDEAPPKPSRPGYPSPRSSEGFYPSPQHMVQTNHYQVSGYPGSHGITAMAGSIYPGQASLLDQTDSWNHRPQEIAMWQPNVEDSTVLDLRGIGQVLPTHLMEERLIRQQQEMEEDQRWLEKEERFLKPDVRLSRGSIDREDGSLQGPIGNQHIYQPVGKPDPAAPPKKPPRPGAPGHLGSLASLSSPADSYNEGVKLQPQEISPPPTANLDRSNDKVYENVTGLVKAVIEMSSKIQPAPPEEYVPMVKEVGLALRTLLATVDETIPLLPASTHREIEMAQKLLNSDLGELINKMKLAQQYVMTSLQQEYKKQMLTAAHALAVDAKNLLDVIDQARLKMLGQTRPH
# Sequence of Albumin (Bos taurus) (P02769 whole entry, looked up): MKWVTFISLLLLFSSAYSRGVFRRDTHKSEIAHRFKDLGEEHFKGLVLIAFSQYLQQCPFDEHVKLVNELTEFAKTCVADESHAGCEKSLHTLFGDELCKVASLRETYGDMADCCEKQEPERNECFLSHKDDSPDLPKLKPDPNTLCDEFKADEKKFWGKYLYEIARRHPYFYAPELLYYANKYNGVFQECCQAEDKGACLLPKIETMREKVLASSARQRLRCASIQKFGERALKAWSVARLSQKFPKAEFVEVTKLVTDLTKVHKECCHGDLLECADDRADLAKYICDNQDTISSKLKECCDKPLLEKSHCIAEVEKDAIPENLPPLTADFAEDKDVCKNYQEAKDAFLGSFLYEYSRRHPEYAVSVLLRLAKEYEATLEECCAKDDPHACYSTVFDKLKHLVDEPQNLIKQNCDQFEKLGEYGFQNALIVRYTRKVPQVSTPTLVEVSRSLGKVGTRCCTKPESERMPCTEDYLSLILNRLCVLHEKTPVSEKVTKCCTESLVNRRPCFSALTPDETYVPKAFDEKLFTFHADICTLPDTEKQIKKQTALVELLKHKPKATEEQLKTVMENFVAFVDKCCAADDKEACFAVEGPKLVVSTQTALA
SMILES,composite z-score (Albumin (Bos taurus)),composite Z-score [1],composite z-score [2],composite z-score [3],composite z-score [4],composite z-score [5],composite z-score [6],composite z-score (Sam68 (KHDRBS1)),composite z-score [7],composite z-score [8],composite z-score [9],composite z-score [10],composite z-score [11],composite z-score [12],composite z-score [13],composite z-score [14],z-score [15],composite z-score (Lefty1),composite z-score [16],z-score [17]
C[C@@H](c1ccccc1)N1C(=O)[C@H]2[C@H]3[C@H](O)[C@H](O)CC(=NOCc4ccccc4)[C@@H]3CC[C@H]2C1=O,0.758,0.081 (inactive),-0.0055,-0.0467,-0.247,0.043,0.017,-0.105,0.823,-0.577,0.151,-0.513,0.0826,0.0844,-0.7,-0.0815,-0.781,-0.684,0.32,0.747 (inactive)
COc1ccc2c(c1)O[C@@H](c1cccc(C(F)(F)F)c1)[C@H](O)C2=O,0.442,0.115 (inactive),-0.152,-0.0761,0.0122,-0.0749,0.0318,0.642,0.647,0.494,0.0408,0.584,0.0103,0.289,0.282,0.656,0.903,0.309,0.408,0.335 (inactive)
COc1ccc(COC(=O)NN=C2C[C@@H](O)[C@@H](O)[C@@H]3[C@@H]4C(=O)N(c5cccc(Oc6ccccc6)c5)C(=O)[C@@H]4CC[C@H]23)cc1,0.64,-0.626 (inactive),0.0793,-0.0665,-0.0831,0.852,-0.0241,-0.546,-0.636,0.433,0.362,-0.476,0.407,0.744,-0.355,-0.603,-0.593,-0.258,0.916,0.911 (inactive)
CCN1C(=O)[C@H]2[C@H]3[C@H](O)[C@H](O)CC(=NO[C@@H]4O[C@H](CO)[C@@H](O)[C@H](O)[C@H]4O)[C@H]3CC[C@H]2C1=O,-0.0203,0.121 (inactive),-0.0783,-0.148,-0.0497,-0.0296,0.212,-0.305,0.43,0.634,0.0595,0.512,0.026,0.16,0.442,0.922,-0.8,0.467,0.0622,0.217 (inactive)
CCOC(=O)[C@H](CC(C)C)NC(=O)CCC1CC(OC(=O)NCc2ccc3c(c2)OCO3)CC2(CCCC(COC(=O)NCCOC)O2)O1 (stereo not given in full),-0.398,-0.0756 (inactive),0.0208,-0.166,0.152,0.57,0.0898,0.911,0.293,0.858,0.418,0.758,-0.379,0.942,0.589,0.725,-0.119,0.847,0.609,0.713 (inactive)
COc1cccc([C@H]2Oc3ccc(OC)cc3C(=NOCC[C@@H]3C=C[C@H](OC(C)=O)[C@@H](COC(C)=O)O3)[C@@H]2O)c1,0.869,0.551 (inactive),0.0293,-0.213,0.36,0.788,0.687,0.785,0.503,0.794,-0.972,0.562,0.292,0.967,0.37,0.462,-0.806,0.329,0.274,1.14 (inactive)
O=C1CCCC=C1C(O)COCc1ccccc1 (stereo not given),0.411,0.16 (inactive),-0.154,-0.157,-0.213,0.428,0.08,-1.01,-0.137,0.999,0.195,-1.33,0.0944,0.772,0.124,0.236,-0.68,0.295,-0.0439,0.345 (inactive)
CCOC(=O)[C@H](Cc1ccccc1)NC(=O)CCC1CC(OC(=O)NCCc2ccc(F)cc2)CC2(CCCC(COC(=O)NCc3cccc(C(F)(F)F)c3)O2)O1 (stereo not given in full),0.825,1.43 (inactive),0.148,-0.192,0.499,2.08,0.137,1.3,0.285,1.06,0.554,1.16,0.31,0.943,0.787,0.696,0.578,1.64,0.502,0.871 (inactive)
CC=CC1=C(CO)[C@H](O)[C@H]2O[C@H]2[C@@H]1O,-0.0712,0.0296 (inactive),0.213,-0.141,0.17,-0.394,-0.599,0.269,0.753,0.0361,0.343,0.23,-0.401,-0.0599,0.937,0.45,-0.537,0.911,-0.0224,-0.0811 (inactive)
COC(=O)[C@H](C)NC(=O)CCC1CC(OC(=O)NCc2cccc3ccccc23)CC2(CCCC(COC(=O)NCCC(C)C)O2)O1 (stereo not given in full),0.168,0.559 (inactive),-0.095,-0.124,0.24,1.01,0.127,0.997,0.229,-0.087,0.164,1.18,0.287,-1.15,0.295,0.803,0.95,0.36,0.268,0.652 (inactive)
